A3A deaminase: APOBEC3A ssDNA deaminase inhibitors, primary screen, selectivity assay for APOBEC3G inhibitor project, biochemical, FAM/TAMRA oligo cleavage fluorescence. recombinant A3A, FAM/TAMRA ssDNA deamination fluorescence. inhibition, % at 20 µM. 0.41% of 330,000 active. AID 493011, 2011;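 active = at least 40% inhibition at 20 µM here, with at most 30% in a related deaminase screen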;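 note: plate controls were A3A with DMSO for no effect and wells lacking A3A enzyme for full effect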
APOBEC3G inh: APOBEC3G DNA deaminase inhibitors, primary screen, biochemical, fluorescence, single-stranded DNA substrate, uHTS; 0.28% of 330,000 active; AID 493012, 2011; inhibition, % at 20 µM; DNA dC->dU-editing enzyme APOBEC-3G (Homo sapiens), Q9HC16; recombinant A3G, ssDNA deamination FAM/TAMRA fluorescence;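 active = inhibition of at least 40% at 20 µM, with no more than 30% in the related APOBEC3A deaminase screen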;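 note: plate controls were DMSO wells with A3G for no effect and wells lacking A3G enzyme for full effect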
PABP polyA inh: PABP poly(A) RNA binding inhibitors, primary screen, biochemical, fluorescence polarization, uHTS | 1% of 290,000 active | Polyadenylate-binding protein 1 (Homo sapiens), P11940 | calls only at 35 µM;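 note: calls also rest on retests at 20 µM and on dose response follow-up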
eIF4H FP inh: human eIF4H binding inhibitors, primary screen, translation initiation inhibitor project, biochemical, uHTS, fluorescence polarization; Eukaryotic translation initiation factor 4H (Homo sapiens), Q15056; eIF4H fluorescence polarization binding assay; inhibition, % at 35 µM; 0.94% of 290,000 active;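 note: calls also rest on retests at 20 µM and on dose response follow-up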
PABP1 MLLE inh: inhibitors of PABP1 MLLE–PAM2 peptide binding, primary screen, biochemical, fluorescence polarization, FITC-PAM2, GST-MLLE; Polyadenylate-binding protein 1 (Homo sapiens), P11940; inhibition, % at 20 µM; 0.36% of 360,000 active; in the data active = inhibition above about 35%, passing the limit was not always enough;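 note: plate controls were DMSO wells with GST-MLLE for no effect and wells lacking GST-MLLE protein for full effect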
PHOSPHO1 block: PubChem AID 1565; Phosphoethanolamine/phosphocholine phosphatase (Homo sapiens), Q8TCT1; recombinant PHOSPHO1, absorbance phosphatase assay; inhibition, % at 13.3 µM; 1.1% of 290,000 active; in the data active = inhibition above about 60%
Target sequence (Q8TCT1 whole entry, looked up): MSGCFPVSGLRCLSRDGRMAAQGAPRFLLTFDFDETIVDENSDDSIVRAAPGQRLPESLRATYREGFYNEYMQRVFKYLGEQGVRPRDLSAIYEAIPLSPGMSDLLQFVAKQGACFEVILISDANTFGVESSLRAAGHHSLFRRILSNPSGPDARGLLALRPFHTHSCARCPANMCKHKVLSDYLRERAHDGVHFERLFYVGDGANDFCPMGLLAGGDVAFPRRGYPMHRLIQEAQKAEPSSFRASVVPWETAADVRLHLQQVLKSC
The depositor's hits bear a star. Hits are enriched below; roughly 2.6% of the tested compounds scored in any of these assays. Unless noted, the rule behind the calls is not given here.

Screening COc1ccc(NC(=S)Nc2cccc(Cl)c2)cc1OC returned A3A deaminase 4, APOBEC3G inh -6, PABP polyA inh inactive, eIF4H FP inh 4, PABP1 MLLE inh 37* and PHOSPHO1 block -46.
`COc1ccc(NC(=O)/C(C#N)=C\c2ccc(-c3cc(C(=O)O)ccc3C)o2)cc1` gave A3A deaminase 17, APOBEC3G inh 1, PABP polyA inh active, eIF4H FP inh 79*, PABP1 MLLE inh 18 and PHOSPHO1 block 29.
C/C(=N\n1cnnc1)c1ccccc1 was read as A3A deaminase -3, APOBEC3G inh -12, PABP polyA inh inactive, eIF4H FP inh -11, PABP1 MLLE inh -6 and PHOSPHO1 block 8.
For COc1cc(CCC(=O)NCc2ccc(F)cc2)cc(OC)c1OC the results were A3A deaminase -2, APOBEC3G inh 2, PABP polyA inh inactive, eIF4H FP inh 0, PABP1 MLLE inh -20 and PHOSPHO1 block 33.
For O=C(/C=C/c1ccco1)NCc1ccco1 the results were A3A deaminase 45, APOBEC3G inh 39, PABP polyA inh active, eIF4H FP inh 86*, PABP1 MLLE inh -11 and PHOSPHO1 block 19.
Screening CN1C2C=C3C(C#N)=C(N)C(C#N)(C#N)[C@@H](c4ccsc4)[C@@H]3C1CC2 (stereo not given in full) returned A3A deaminase -3, APOBEC3G inh -7, PABP polyA inh active, eIF4H FP inh 66* and PHOSPHO1 block 1.
Cc1cccc(C)c1NC(=O)Cn1nc(-c2ccc(Cl)s2)ccc1=O was read as A3A deaminase 0, APOBEC3G inh -3, PABP polyA inh inactive, eIF4H FP inh 4, PABP1 MLLE inh -8 and PHOSPHO1 block -4.
Screening Cc1c(Cl)c(-c2n[nH]c(=S)n2-c2ccc(F)cc2)nn1C returned A3A deaminase 0, APOBEC3G inh 35, PABP polyA inh inactive, eIF4H FP inh -4, PABP1 MLLE inh -6 and PHOSPHO1 block 101*.
For CS(=O)(=O)c1ccc(C(=O)Nc2ccc(N3CCCC3)cc2)c(Cl)c1 the results were A3A deaminase -5, APOBEC3G inh -5, PABP polyA inh active, eIF4H FP inh 82*, PABP1 MLLE inh 0 and PHOSPHO1 block -12.
CC(NC(=O)OCc1ccccc1)C(=O)NCC(=O)NC(Cc1ccc(OC(C)(C)C)cc1)C(=O)OC(C)(C)C (stereo not given) was read as A3A deaminase 3, APOBEC3G inh -1, PABP polyA inh inactive, eIF4H FP inh -12, PABP1 MLLE inh -3 and PHOSPHO1 block -4.
Screening CC1=CC2(O)OCCN(CCO)C2=CC1=O (stereo not given) returned A3A deaminase 2, APOBEC3G inh -6, PABP polyA inh inactive, eIF4H FP inh 82*, PABP1 MLLE inh 17 and PHOSPHO1 block -10.
For COC(=O)C(C#N)c1nc2ccccc2nc1N1CCN(Cc2ccc3c(c2)OCO3)CC1 (stereo not given) the results were A3A deaminase 3, APOBEC3G inh -2, PABP polyA inh inactive, eIF4H FP inh 11 and PHOSPHO1 block 28.
`C/C(=N\NC(=O)c1cc(-c2ccco2)nc2ccccc12)c1cccnc1` gave A3A deaminase 1, APOBEC3G inh -6, PABP polyA inh active, eIF4H FP inh 82*, PABP1 MLLE inh 0 and PHOSPHO1 block 23.
CC(C)Oc1cc(F)ccc1-c1cc(C(=O)NCc2cccnc2)[nH]n1 was read as PABP1 MLLE inh 9.
Screening COc1ccc(CCNC(=O)c2cc3c(=O)n4ccccc4nc3n(CCCN3CCOCC3)c2=N)cc1OC returned A3A deaminase 2, APOBEC3G inh 0, PABP polyA inh inactive, eIF4H FP inh -7, PABP1 MLLE inh 2 and PHOSPHO1 block 28.
Cc1ccc(C)c(-c2nnc(NC(=O)CCS(=O)(=O)c3ccc(F)cc3)o2)c1 was read as A3A deaminase -2, APOBEC3G inh -8 and PABP1 MLLE inh 2.
`COc1cccc(/C=N/Nc2nc3ccccc3n3cnnc23)c1O` gave A3A deaminase 8, APOBEC3G inh -10, PABP polyA inh inactive, eIF4H FP inh 28, PABP1 MLLE inh -6 and PHOSPHO1 block -9.
For CCCc1cc(C(=O)NNC(=S)NC(C)c2ccccc2)cs1 (stereo not given) the results were A3A deaminase -1, APOBEC3G inh -4, PABP polyA inh inactive, eIF4H FP inh 18, PABP1 MLLE inh -5 and PHOSPHO1 block 83*.
CC/C(=C\C(=O)c1cccnc1)Nc1ccc(C)c(C)c1 was read as A3A deaminase 1, APOBEC3G inh 26, PABP polyA inh inactive, eIF4H FP inh -7, PABP1 MLLE inh -78 and PHOSPHO1 block 96*.
For O=S(=O)(c1ccccc1)N1N=C(c2ccccc2)CC1c1ccccc1F (stereo not given) the results were A3A deaminase -5, APOBEC3G inh -4, PABP polyA inh inactive, eIF4H FP inh -1, PABP1 MLLE inh -6 and PHOSPHO1 block 35.
Screening Cc1ccc(NC(=O)CSc2ncn(-c3ccccc3)n2)cc1C returned A3A deaminase -2, APOBEC3G inh -8, PABP polyA inh inactive, eIF4H FP inh 2, PABP1 MLLE inh 8 and PHOSPHO1 block -23.
For O=C(CN1C(=O)NC2(CCCC2)C1=O)OCC(=O)c1cccc(Cl)c1 the results were A3A deaminase -3, APOBEC3G inh -6 and PABP1 MLLE inh 4.
`CC1CCCC(C)N1C(=O)CSc1nc2c(c(=O)n(C)c(=O)n2C)n1C` (stereo not given) gave A3A deaminase -2, APOBEC3G inh -8, PABP polyA inh inactive, eIF4H FP inh -22, PABP1 MLLE inh 8 and PHOSPHO1 block 12.
Screening Cc1cc(C)n(-c2ccc(Cl)c(C(=O)Nc3ccc(-c4nnc5n4CCCCC5)cc3)n2)n1 returned A3A deaminase 10, APOBEC3G inh -4, PABP polyA inh inactive, eIF4H FP inh -5, PABP1 MLLE inh -62 and PHOSPHO1 block 62*.
Screening COc1ccc2c(c1)c1ccc3c(c1n2C)C(=O)C=CC3=O returned A3A deaminase -6, APOBEC3G inh 6, PABP polyA inh inactive, eIF4H FP inh 5, PABP1 MLLE inh 49* and PHOSPHO1 block -4.
Cc1nn(C)c(Oc2ccccc2)c1CCNS(=O)(=O)c1ccc(Cl)cc1 was read as A3A deaminase 5, APOBEC3G inh 0, PABP polyA inh inactive, eIF4H FP inh 0, PABP1 MLLE inh -11 and PHOSPHO1 block 14.
For CC(C)c1ccc(C2C3CSCC=C3C(C#N)=C(N)C2(C#N)C#N)cc1 (stereo not given) the results were A3A deaminase 0, APOBEC3G inh 6, PABP polyA inh active, eIF4H FP inh 128* and PHOSPHO1 block 19.
Screening CN(C)S(=O)(=O)c1cc(NC(=O)C2=COCCO2)ccc1Cl returned A3A deaminase -6, APOBEC3G inh -5 and PABP1 MLLE inh 5.
Screening C=CC[C@@H](Cc1ccc(F)cc1)C(=O)OC[C@@H]1CCCN1C(=O)[C@@H](CC=C)CC(=O)N(CCO)Cc1ccccc1 returned A3A deaminase 4, APOBEC3G inh -3 and PABP1 MLLE inh -6.
